proKLK7 act: activates the human kallikrein-7 zymogen. purified proKLK7, EDANS-DABCYL substrate fluorescence; 100% is mature enzyme control, 0% vehicle. P49862. activation, % at 7 µM. 370,000 tested, 0.9% active;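 active = activation above the mean of all tested compounds plus 3 SD, computed per campaign excluding outliers beyond control limits, cut at about 13% in these data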
ADAM17 inh: inhibits human ADAM17; P78536; recombinant ADAM17, EDANS/DABCYL FRET peptide cleavage; inhibition, % at 6.95 µM; 370,000 tested, 0.83% active;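 active = inhibition above the mean of compounds lying between control limits plus 3 SD, set per campaign, cut at about 8.5% in these data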;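 note: 0% = DMSO-only wells as the low control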
ADAM10 inh: ADAM10 inhibition, QFRET primary screen; recombinant ADAM10, EDANS/DABCYL FRET peptide cleavage, 3 h; inhibition, % at 7 µM; 370,000 tested, 0.62% active;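 active = inhibition above a per-campaign cutoff equal to the mean of compounds falling between control-based bounds plus 3 SD, cut at about 20% in these data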;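 note: 0% = DMSO wells while the 100% control is not disclosed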
Target sequence (O14672 214-748 limits assumed): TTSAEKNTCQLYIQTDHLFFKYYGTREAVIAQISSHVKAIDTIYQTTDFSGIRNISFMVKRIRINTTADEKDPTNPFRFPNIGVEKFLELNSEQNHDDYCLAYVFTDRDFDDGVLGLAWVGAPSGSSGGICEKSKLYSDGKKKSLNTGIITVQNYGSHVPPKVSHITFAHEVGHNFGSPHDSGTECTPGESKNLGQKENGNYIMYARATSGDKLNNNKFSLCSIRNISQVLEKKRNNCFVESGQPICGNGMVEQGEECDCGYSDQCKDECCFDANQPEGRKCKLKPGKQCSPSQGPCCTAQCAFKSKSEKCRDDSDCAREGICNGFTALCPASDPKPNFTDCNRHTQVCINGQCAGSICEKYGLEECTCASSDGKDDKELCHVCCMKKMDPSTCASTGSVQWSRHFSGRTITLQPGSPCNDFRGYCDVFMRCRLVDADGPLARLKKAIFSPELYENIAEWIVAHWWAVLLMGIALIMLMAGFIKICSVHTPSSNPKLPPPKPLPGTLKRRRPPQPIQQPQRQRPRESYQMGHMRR
V-ATPase pH: yeast V-ATPase proton transport regulation by pHLuorin | 350,000 tested, 0.37% active | S. cerevisiae, pHLuorin cytosolic pH fluorescence | AID 504577 | response, % at 10 µM; in the data active = response mostly above about 7.3%, no sharp cut-off; inactive = mostly below about 5.4%; note: actives read high
proKLK7 act conf: confirmation of human kallikrein-7 zymogen activators | shares compounds with proKLK7 act | purified proKLK7, EDANS-DABCYL substrate fluorescence; scaled: vehicle 0, mature enzyme 100 | activation, % at 7 µM | 3,200 tested, 68% active | AID 686949;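 active = activation, as change over the incubation, above the mean of all tested compounds plus 3 SD, cut at about 13% in these data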
EDANS-DABCYL int: optically interferes with EDANS-DABCYL signal, flagging KLK7 hits. AID 686952. activation, % at 7 µM. EDANS-DABCYL substrate fluorescence interference, no enzyme, 4 h; solvent 0%, active enzyme control 100%. shares compounds with proKLK7 act. 3,200 tested, 80% active;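 active = activation above the all-compound mean plus 3 SD, ignoring values outside control-based bounds, cut at about 4.8% in these data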;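 note: value is the 4 h activation minus the activation read at time zero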
EDANS interf: optically interferes with EDANS-DABCYL fluorescence, kallikrein-7 activator counter-screen; AID 720493; shares compounds with proKLK7 act; EDANS-DABCYL peptide fluorescence interference, no enzyme; 250 tested, 20% active; EC50, µM;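 active = compounds that raise the fluorescence signal in this interference counterscreen, with EC50 at or below 10 µM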;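 note: intact quenched peptide substrate alone read at 355 nm excitation and 520 nm emission; signal is fluorescence gain from T0 to T4 after four hours at room temperature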
* marks the source's active call; other numbers are inactive results. Hits are enriched below; roughly 2.3% of the tested compounds scored in any of these assays.

What do the screens show for `CCCCn1c(SCC(=O)Nc2ccc(OC)cc2)nc2ccc(N3CCOCC3)cc2c1=O`?
proKLK7 act: 16.6*; ADAM17 inh: -33.2; ADAM10 inh: -139.5; V-ATPase pH: 1.9; proKLK7 act conf: -5.2; EDANS-DABCYL int: -4.4

What do the screens show for `CCOC(=O)c1cnn2c(C(F)(F)F)cc(-c3cn(C)nc3C)nc12`?
proKLK7 act: 19.7*; ADAM17 inh: -257.7; ADAM10 inh: inactive; V-ATPase pH: 3.1; proKLK7 act conf: 40.6*; EDANS-DABCYL int: 24.6*; EDANS interf: >69.5

What do the screens show for `CC(C)CN1CCC(CN2C(=S)NC[C@@H]2Cc2ccccc2)CC1`?
proKLK7 act: -0.3; ADAM17 inh: -2.5; ADAM10 inh: -3.1

Results for COC(=O)C1=CN(CC2CCCO2)C=C(C(=O)OC)C1c1ccsc1 (stereo unspecified) ?
proKLK7 act: 27.4*; ADAM17 inh: inactive; ADAM10 inh: inactive; V-ATPase pH: -1.2; proKLK7 act conf: 33.7*; EDANS-DABCYL int: 18.3*; EDANS interf: >69.5

What do the screens show for `NS(=O)(=O)c1ccc(NC(=O)CSc2nnc(-c3cccs3)o2)cc1`?
proKLK7 act: 1.2; ADAM17 inh: 2.6; ADAM10 inh: -3.6

Results for CCCCN(CC)CCNC(=O)c1cc2c(=O)n(C)c3ccccc3c2s1 ?
proKLK7 act: 19.1*; ADAM17 inh: -445.2; ADAM10 inh: inactive; V-ATPase pH: 0.3; proKLK7 act conf: 1.2; EDANS-DABCYL int: -2.0

Results for COc1ccc(-c2ccccc2C2Cc3nnccc3CN2)cc1 (stereo unspecified) ?
proKLK7 act: 0.8; ADAM17 inh: -1.2; ADAM10 inh: 4.2

How did CCc1cccc(C)c1NC(=O)COC(=O)CNS(=O)(=O)/C=C/c1ccccc1 do in these assays?
proKLK7 act: 0.4; ADAM17 inh: 2.8; ADAM10 inh: 4.1; V-ATPase pH: 4.0

How did CCC(=O)Oc1ccc2c(c1)OC1(OC(C)=O)OC(C)CC1=C2C (stereo unspecified) do in these assays?
proKLK7 act: 296.8*; ADAM17 inh: inactive; ADAM10 inh: inactive; V-ATPase pH: -2.4; proKLK7 act conf: 609.8*; EDANS-DABCYL int: 615.5*

Results for COc1cc2c(cc1OC)C(CCc1ccccc1)=NCC2 ?
proKLK7 act: 152.4*; ADAM17 inh: inactive; ADAM10 inh: inactive; V-ATPase pH: 5.1; proKLK7 act conf: 62.9*; EDANS-DABCYL int: 79.8*

How did COc1ccc(NC(=O)N(C)[C@H]2C[C@H]3c4[nH]c5ccccc5c4CCN3C(=O)[C@H]2CO)cc1 do in these assays?
proKLK7 act: 24.4*; ADAM17 inh: -233.9; ADAM10 inh: inactive; V-ATPase pH: 0.1; proKLK7 act conf: 2.7; EDANS-DABCYL int: 3.2

How did COc1cccc(-c2cc(=O)c3cc(NC(C)=O)ccc3[nH]2)c1 do in these assays?
proKLK7 act: 25.3*; ADAM17 inh: -373.4; ADAM10 inh: inactive; V-ATPase pH: 4.4; proKLK7 act conf: 32.5*; EDANS-DABCYL int: 32.0*

Results for Cc1ccc(S(=O)(=O)NN2C(=O)c3ccccc3NC2c2ccccc2)cc1 (stereo unspecified) ?
proKLK7 act: 17.2*; ADAM17 inh: -84.3; ADAM10 inh: -265.9; V-ATPase pH: 0.2; proKLK7 act conf: 3.9; EDANS-DABCYL int: 4.9*

Results for CC1CCC(NC(=O)c2cccc(S(=O)(=O)N3CCN(c4ccccc4)CC3)c2)CC1 (stereo unspecified) ?
proKLK7 act: 0.4; ADAM17 inh: -2.1; ADAM10 inh: -0.6; V-ATPase pH: -2.3

What do the screens show for `CSCCNC(=O)C1(C)CCN1C(=O)CCc1ccccc1` (stereo unspecified)?
proKLK7 act: 16.1*; ADAM17 inh: -4.8; ADAM10 inh: -0.2; proKLK7 act conf: 0.1; EDANS-DABCYL int: -0.1

What do the screens show for `CCCCCCCC/C=C\CCCCCCCC(=O)NCCO`?
proKLK7 act: 0.6; ADAM17 inh: -2.4; ADAM10 inh: -6.3; V-ATPase pH: 1.6

Results for COc1ccc2oc(=O)c(C(=O)N3CCN(C(=O)c4ccco4)CC3)cc2c1 ?
proKLK7 act: 26.2*; ADAM17 inh: -310.5; ADAM10 inh: inactive; V-ATPase pH: 3.4; proKLK7 act conf: 27.3*; EDANS-DABCYL int: 29.5*

What do the screens show for `CCCOc1ccc(N2C(=O)CC(S/C(N)=N/N=C(\C)c3cccs3)C2=O)cc1` (stereo unspecified)?
proKLK7 act: -0.1; ADAM17 inh: -3.5; ADAM10 inh: 13.8; V-ATPase pH: -1.1

Results for COc1ccc2[nH]c(=O)c(C(c3nnnn3CC3CCCO3)N3CCc4ccccc4C3)cc2c1 (stereo unspecified) ?
proKLK7 act: 20.5*; ADAM17 inh: -110.2; ADAM10 inh: inactive; V-ATPase pH: -3.4; proKLK7 act conf: 11.4; EDANS-DABCYL int: 9.9*

How did CCOc1cc(/C=C2/NC(=O)N(CC(=O)Nc3cccc(C)c3)C2=O)ccc1OC do in these assays?
proKLK7 act: -0.1; ADAM17 inh: -3.2; ADAM10 inh: 3.0; V-ATPase pH: -1.2

How did CCN(CC)CCNC(=O)c1cc2c(=O)n(C)c3ccccc3c2s1 do in these assays?
proKLK7 act: 26.7*; ADAM17 inh: -329.9; ADAM10 inh: inactive; V-ATPase pH: -1.2; proKLK7 act conf: -10.0; EDANS-DABCYL int: -18.0

Results for O=Cc1ccc(-c2cccs2)s1 ?
proKLK7 act: 47.0*; ADAM17 inh: inactive; ADAM10 inh: inactive; V-ATPase pH: -4.4; proKLK7 act conf: 58.1*; EDANS-DABCYL int: 67.3*

What do the screens show for `CCOc1ccc(CCNC(=O)c2ccc(Oc3ccccc3)cc2)cc1OCC`?
ADAM17 inh: -2.6; ADAM10 inh: -3.5

What do the screens show for `CN(C)c1ccc2c(=O)cc[nH]c2c1`?
proKLK7 act: 79.6*; ADAM17 inh: inactive; ADAM10 inh: inactive; proKLK7 act conf: 72.4*; EDANS-DABCYL int: 73.5*

What do the screens show for `CCN(CC)C(=O)CC[C@H]1CC[C@]2(CCCN(Cc3ccc(Br)cc3)C2)O1`?
proKLK7 act: -0.6; ADAM17 inh: -3.5; ADAM10 inh: -1.5

Results for CCCCNC(=O)C[C@H]1C[C@@]2(C(=O)OC)C(=C[C@H](C(C)(C)C)O[C@@H]2C)N(Cc2ccc3c(c2)OCO3)C1=O ?
proKLK7 act: 0.2; ADAM17 inh: 2.0; ADAM10 inh: 4.9

What do the screens show for `COc1cccc(C2C(C#N)=C(C)NC3=C2C(=O)CC(C)(C)C3)c1` (stereo unspecified)?
proKLK7 act: 25.1*; ADAM17 inh: inactive; ADAM10 inh: inactive; V-ATPase pH: 0.1; proKLK7 act conf: 17.6*; EDANS-DABCYL int: 34.1*

Results for COc1cccc(CNC(=O)[C@H]2CCCN2C(=O)[C@H]2CCCN2C(=O)c2ccc(C)c(C)c2)c1 ?
proKLK7 act: 0.2; ADAM17 inh: -1.9; ADAM10 inh: 0.8

Screening data as filed in PubChem BioAssay.
